Inhibition data for two compounds are collected here from ChEMBL document CHEMBL1961873, “Compounds: GSK PKIS; Assays: Nanosyn kinase panel” (2012).

The target of experiment [1] is Protein kinase C gamma type (Homo sapiens) (UniProt P05129). The following applies: at 1 µM.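 Also: each value is an averaged percent inhibition of the enzyme.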
In experiment [2] the target is T1, Protein kinase C iota type (Homo sapiens) (UniProt P41743).
T1 sequence (whole entry): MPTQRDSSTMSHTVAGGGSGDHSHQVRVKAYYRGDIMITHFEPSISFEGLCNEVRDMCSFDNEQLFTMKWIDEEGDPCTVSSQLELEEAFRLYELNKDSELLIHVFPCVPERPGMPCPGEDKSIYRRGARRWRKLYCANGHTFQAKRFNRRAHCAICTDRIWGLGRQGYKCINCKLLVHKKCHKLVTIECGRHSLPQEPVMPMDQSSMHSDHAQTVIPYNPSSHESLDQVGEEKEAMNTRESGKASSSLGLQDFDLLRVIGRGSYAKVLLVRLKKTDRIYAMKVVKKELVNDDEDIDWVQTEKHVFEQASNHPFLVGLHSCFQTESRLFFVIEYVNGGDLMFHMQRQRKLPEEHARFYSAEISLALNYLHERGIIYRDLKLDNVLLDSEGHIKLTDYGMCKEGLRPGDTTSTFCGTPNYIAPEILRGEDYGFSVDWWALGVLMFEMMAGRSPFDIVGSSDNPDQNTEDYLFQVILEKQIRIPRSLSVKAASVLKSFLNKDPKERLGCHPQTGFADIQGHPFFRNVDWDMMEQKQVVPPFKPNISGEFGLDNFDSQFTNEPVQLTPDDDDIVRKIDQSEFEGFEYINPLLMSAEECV
The following applies: at 0.1 µM.

The target in experiment [3] is T1, Protein kinase C iota type (Homo sapiens). The settings on record: at 1 µM.
Experiment [4] concerns the target Protein kinase C theta type (Homo sapiens) (UniProt Q04759). The following applies: at 0.1 µM.
The target is the same in experiment [5]. The settings on record: at 1 µM.
For experiment [6], the target named is Protein kinase C beta type (Homo sapiens) (UniProt P05771). The settings on record: at 0.1 µM.
For experiment [7] the target is unchanged. The following applies: at 1 µM.
For experiment [8], the target named is T2, Serine/threonine-protein kinase D1 (Homo sapiens) (UniProt Q15139).
T2 sequence (whole entry): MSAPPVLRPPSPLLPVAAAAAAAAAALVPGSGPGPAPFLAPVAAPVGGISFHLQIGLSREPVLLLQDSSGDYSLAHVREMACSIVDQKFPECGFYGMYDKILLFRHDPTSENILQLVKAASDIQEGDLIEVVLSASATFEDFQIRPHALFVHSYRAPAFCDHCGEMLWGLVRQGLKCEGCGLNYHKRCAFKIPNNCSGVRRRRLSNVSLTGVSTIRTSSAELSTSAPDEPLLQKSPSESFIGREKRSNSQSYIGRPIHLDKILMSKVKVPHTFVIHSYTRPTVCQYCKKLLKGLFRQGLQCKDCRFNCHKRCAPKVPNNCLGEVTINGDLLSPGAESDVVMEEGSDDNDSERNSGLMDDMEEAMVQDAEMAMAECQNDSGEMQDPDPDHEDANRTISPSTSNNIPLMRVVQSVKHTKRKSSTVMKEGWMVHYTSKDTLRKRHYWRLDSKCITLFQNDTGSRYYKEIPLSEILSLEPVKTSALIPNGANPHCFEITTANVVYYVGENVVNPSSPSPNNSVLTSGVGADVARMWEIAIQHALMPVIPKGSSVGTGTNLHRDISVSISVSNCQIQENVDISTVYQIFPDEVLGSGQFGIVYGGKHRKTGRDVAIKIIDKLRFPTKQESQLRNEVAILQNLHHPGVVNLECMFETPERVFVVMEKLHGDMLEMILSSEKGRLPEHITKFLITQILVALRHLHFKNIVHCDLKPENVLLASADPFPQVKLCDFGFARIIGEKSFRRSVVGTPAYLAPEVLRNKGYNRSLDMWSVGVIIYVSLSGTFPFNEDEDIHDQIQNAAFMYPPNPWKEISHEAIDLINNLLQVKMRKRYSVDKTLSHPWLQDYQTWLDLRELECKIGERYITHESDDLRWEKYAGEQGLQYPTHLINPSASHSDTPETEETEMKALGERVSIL
The settings on record: at 0.1 µM.

In experiment [9] the target is T2, Serine/threonine-protein kinase D1 (Homo sapiens). The following applies: at 1 µM.
The target in experiment [10] is T3, Serine/threonine-protein kinase D2 (Homo sapiens) (UniProt Q9BZL6).
T3 sequence (whole entry): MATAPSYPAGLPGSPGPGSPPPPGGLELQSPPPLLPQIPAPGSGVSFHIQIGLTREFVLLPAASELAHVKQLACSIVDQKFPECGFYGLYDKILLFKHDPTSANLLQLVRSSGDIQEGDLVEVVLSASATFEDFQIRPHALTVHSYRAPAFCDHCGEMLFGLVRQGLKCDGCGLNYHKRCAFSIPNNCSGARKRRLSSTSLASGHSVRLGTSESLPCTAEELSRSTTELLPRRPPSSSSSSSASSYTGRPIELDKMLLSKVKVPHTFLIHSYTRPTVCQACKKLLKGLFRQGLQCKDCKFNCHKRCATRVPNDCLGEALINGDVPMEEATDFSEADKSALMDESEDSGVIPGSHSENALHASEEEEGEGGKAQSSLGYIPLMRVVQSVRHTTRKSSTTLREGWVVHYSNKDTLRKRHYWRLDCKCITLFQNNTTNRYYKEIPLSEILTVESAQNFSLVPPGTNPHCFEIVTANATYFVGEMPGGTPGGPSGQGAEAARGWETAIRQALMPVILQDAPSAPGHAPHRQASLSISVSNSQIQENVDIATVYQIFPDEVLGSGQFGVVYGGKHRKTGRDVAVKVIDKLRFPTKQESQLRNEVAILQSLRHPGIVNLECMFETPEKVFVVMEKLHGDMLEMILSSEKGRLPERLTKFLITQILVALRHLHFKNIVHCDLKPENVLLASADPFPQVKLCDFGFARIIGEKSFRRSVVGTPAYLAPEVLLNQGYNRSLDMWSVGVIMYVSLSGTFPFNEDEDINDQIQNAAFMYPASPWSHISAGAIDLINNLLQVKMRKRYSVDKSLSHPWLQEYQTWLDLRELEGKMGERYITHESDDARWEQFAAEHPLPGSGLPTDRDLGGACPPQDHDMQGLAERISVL
The settings on record: at 0.1 µM.

Experiment [11] addresses T3, Serine/threonine-protein kinase D2 (Homo sapiens). The settings on record: at 1 µM.
The target of experiment [12] is T4, Serine/threonine-protein kinase D3 (Homo sapiens) (UniProt O94806).
T4 sequence (whole entry): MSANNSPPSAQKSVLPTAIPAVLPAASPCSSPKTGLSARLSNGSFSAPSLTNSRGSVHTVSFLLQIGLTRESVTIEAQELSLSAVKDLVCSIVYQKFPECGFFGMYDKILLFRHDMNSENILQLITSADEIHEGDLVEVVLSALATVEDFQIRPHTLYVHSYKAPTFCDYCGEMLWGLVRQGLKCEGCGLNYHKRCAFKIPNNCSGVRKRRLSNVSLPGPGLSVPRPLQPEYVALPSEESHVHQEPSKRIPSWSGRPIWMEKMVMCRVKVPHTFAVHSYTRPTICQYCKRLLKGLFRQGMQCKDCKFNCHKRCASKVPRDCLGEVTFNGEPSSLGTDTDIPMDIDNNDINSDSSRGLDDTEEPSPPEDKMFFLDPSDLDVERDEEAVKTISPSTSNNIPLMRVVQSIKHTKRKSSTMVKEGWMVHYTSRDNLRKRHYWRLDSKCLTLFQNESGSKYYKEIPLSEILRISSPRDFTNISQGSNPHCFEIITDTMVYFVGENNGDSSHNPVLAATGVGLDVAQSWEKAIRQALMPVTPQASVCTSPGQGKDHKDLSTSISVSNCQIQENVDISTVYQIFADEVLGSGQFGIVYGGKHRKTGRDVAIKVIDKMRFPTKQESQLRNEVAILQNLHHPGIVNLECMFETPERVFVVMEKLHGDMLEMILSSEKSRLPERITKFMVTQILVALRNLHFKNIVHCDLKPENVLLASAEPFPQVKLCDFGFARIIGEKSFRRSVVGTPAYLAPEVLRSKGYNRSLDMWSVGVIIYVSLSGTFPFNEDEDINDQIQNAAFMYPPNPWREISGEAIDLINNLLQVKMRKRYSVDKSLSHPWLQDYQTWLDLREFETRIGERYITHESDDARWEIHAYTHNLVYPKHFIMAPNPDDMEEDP
The following applies: at 0.1 µM.

For experiment [13], the target named is T4, Serine/threonine-protein kinase D3 (Homo sapiens). The settings on record: at 1 µM.
Experiment [14] has as its target T5, cGMP-dependent protein kinase 1 (Homo sapiens) (UniProt Q13976).
T5 sequence (whole entry): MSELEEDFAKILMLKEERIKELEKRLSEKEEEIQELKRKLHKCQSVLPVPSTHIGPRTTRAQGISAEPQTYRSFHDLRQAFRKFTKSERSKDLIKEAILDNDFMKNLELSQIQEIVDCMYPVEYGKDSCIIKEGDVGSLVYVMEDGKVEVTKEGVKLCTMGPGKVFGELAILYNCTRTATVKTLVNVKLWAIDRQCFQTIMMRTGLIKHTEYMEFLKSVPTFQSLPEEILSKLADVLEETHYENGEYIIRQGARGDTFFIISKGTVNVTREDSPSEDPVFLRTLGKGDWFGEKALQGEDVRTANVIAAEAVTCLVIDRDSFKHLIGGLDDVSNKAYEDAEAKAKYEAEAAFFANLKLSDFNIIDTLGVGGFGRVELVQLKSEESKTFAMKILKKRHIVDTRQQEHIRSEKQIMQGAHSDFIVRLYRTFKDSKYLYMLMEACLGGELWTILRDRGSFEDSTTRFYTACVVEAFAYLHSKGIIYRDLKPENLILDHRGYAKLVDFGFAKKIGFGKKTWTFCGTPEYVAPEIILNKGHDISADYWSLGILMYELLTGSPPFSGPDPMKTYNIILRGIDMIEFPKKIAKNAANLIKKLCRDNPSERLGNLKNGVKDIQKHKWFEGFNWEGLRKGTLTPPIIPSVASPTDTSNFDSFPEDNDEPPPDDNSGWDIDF
The settings on record: at 0.1 µM.

In experiment [15] the target is T5, cGMP-dependent protein kinase 1 (Homo sapiens). The following applies: at 1 µM.
Experiment [16] has as its target T6, cGMP-dependent protein kinase 2 (Homo sapiens) (UniProt Q13237).
T6 sequence (whole entry): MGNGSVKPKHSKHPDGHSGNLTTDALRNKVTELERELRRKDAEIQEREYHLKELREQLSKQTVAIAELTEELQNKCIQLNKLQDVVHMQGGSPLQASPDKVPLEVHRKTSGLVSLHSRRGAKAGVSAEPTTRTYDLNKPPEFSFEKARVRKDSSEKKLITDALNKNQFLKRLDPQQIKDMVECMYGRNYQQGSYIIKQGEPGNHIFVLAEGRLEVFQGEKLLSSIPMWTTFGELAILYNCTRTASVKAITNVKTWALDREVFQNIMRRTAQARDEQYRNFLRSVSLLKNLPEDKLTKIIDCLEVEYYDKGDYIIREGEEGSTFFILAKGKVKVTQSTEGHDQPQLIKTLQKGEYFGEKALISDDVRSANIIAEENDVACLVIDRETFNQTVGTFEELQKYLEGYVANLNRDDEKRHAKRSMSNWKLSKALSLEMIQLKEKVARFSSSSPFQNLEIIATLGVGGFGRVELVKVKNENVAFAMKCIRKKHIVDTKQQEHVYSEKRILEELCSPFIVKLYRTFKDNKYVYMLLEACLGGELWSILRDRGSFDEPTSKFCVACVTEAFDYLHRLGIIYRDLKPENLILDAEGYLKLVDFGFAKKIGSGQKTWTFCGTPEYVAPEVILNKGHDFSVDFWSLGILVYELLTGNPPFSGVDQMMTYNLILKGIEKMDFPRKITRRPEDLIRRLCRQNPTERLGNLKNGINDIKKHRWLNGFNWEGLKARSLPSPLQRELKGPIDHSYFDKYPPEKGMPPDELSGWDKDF
The following applies: at 0.1 µM.

In experiment [17] the target is T6, cGMP-dependent protein kinase 2 (Homo sapiens). The following applies: at 1 µM.
In experiment [18] the target is T7, cAMP-dependent protein kinase catalytic subunit PRKX (Homo sapiens) (UniProt P51817).
T7 sequence (whole entry): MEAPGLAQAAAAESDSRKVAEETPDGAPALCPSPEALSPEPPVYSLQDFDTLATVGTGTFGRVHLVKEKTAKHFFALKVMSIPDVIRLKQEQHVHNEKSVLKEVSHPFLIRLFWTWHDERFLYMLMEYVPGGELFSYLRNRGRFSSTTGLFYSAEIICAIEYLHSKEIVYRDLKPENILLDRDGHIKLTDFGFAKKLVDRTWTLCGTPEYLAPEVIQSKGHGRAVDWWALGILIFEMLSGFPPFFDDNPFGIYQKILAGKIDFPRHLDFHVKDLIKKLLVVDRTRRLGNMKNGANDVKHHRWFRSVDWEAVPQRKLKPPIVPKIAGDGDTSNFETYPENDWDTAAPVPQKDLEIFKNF
The settings on record: at 0.1 µM.

Experiment [19] deals with T7, cAMP-dependent protein kinase catalytic subunit PRKX (Homo sapiens). The settings on record: at 1 µM.
For experiment [20], the target named is Rho-associated protein kinase 1 (Homo sapiens) (UniProt Q13464). The following applies: at 0.1 µM.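 Also: values are mean percent inhibition of ROCK1.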
Rho-associated protein kinase 1 (Homo sapiens), sequence (Q13464 2-1354 limits assumed): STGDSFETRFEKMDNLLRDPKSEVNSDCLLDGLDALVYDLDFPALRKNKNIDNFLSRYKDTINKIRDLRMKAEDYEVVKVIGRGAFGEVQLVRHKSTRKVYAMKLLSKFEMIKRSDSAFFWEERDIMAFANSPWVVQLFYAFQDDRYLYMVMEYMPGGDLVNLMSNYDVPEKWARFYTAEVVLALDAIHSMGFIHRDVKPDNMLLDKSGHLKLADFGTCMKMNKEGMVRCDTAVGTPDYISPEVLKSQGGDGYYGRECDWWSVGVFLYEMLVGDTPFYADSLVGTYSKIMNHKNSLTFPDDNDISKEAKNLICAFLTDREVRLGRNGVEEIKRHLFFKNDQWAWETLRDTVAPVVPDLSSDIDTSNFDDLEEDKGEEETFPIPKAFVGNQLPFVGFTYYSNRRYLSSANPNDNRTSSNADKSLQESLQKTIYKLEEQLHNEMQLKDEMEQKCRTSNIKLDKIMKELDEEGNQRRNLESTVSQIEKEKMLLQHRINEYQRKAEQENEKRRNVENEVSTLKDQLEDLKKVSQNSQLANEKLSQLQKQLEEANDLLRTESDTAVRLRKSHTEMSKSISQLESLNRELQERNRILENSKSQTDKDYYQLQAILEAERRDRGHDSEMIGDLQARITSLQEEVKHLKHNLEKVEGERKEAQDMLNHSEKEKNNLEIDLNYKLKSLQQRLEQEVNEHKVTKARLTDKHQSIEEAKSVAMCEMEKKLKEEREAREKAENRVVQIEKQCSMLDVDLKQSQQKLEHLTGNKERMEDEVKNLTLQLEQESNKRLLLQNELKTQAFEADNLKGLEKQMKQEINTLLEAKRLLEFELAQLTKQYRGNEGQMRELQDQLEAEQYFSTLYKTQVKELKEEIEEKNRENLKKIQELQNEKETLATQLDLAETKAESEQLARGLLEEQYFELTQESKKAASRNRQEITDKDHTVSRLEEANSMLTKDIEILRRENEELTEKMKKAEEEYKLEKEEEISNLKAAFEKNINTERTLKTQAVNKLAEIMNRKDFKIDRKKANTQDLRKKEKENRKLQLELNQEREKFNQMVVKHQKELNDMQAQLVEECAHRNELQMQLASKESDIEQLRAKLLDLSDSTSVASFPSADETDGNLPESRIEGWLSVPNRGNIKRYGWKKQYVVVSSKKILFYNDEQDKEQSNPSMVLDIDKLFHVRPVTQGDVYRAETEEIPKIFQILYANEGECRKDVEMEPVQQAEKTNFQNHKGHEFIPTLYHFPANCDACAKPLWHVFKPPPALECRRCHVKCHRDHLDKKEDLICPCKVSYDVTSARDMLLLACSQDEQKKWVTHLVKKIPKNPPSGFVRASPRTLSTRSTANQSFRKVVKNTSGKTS

Protein kinase C theta type (Homo sapiens), sequence (Q04759 whole entry, looked up): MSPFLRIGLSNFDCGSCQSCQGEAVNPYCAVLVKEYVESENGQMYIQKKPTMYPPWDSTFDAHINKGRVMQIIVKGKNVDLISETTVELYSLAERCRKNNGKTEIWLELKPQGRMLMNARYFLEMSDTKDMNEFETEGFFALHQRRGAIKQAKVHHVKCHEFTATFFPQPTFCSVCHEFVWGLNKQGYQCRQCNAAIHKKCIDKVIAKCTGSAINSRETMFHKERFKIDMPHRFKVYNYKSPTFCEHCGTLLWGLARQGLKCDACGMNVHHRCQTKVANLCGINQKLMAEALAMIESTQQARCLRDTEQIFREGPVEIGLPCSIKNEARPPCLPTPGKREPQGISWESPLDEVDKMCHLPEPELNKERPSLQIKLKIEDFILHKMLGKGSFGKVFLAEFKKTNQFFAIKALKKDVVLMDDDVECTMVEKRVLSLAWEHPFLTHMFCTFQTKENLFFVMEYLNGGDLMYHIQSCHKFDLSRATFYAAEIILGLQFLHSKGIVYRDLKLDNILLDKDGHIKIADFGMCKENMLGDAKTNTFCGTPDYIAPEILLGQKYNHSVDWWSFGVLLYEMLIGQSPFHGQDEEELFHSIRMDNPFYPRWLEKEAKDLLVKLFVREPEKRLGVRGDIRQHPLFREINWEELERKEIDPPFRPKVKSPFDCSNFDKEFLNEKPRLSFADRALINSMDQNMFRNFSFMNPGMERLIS
Protein kinase C beta type (Homo sapiens), sequence (P05771 2-671 limits assumed): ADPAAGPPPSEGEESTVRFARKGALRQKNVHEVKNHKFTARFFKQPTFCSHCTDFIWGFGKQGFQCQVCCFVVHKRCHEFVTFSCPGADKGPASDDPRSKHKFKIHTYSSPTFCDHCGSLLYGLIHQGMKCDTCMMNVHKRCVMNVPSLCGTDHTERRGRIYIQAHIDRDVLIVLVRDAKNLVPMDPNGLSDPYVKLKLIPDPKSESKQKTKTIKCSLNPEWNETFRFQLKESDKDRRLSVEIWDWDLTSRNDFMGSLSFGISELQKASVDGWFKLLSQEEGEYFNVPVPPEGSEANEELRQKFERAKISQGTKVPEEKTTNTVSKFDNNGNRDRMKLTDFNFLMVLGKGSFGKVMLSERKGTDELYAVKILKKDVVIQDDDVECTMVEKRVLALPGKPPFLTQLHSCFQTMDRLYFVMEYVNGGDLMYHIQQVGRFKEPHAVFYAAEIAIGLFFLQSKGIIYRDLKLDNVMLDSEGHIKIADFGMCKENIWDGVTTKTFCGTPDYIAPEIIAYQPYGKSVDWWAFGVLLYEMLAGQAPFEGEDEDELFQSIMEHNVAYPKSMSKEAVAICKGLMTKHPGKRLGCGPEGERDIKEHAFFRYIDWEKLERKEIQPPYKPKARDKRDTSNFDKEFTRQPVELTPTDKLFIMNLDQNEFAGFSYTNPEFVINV

Take `COc1ccc(C2=C(N3CCc4ccccc43)C(=O)NC2=O)cc1`: the inhibition came to 3.73% in experiment [1]; 2.04% in experiment [2]; 2.17% in experiment [3]; 2.55% in experiment [4]; 5.71% in [5]; 1.22% in experiment [6]. For the same compound, the inhibition stood at 3.96% in experiment [7]; 4.69% in experiment [8]; 9.24% in [9]; 5.06% in experiment [10]; 7.9% in experiment [11]; 4.84% in [12]. The inhibition in experiment [13] was found to be 8.41%; in experiment [14], 1.67%; in [15], 6.23%; in [16], 1.42%; in experiment [17], 4.94%; in experiment [18] it was 2.47%. For the same compound, the inhibition in experiment [19] was determined as 2.49%; in [20], 0.56%.

As to `O=C(Nc1ccc(Oc2ccc3[nH]c(NC(=O)c4ccccc4)nc3c2)cc1)Nc1cc(C(F)(F)F)ccc1F`, the inhibition in experiment [1] worked out at 3.66%; in experiment [2], 1.82%; in experiment [3] it was 0.93%; in experiment [4] it was 1.79%; in experiment [5], 2.18%; in experiment [6] it was 1.51%. The inhibition amounted to 4.95% in experiment [7]; 2.05% in experiment [8]; 3.41% in experiment [9]; 3.12% in [10]; 4.25% in [11]; 3.06% in experiment [12]. In addition, the inhibition in experiment [13] was 3.63%; in experiment [14], 2.01%; in experiment [15] it was 3.65%; in [16] it was 1.4%; in [17] it was 2.23%; in [18], 1.55%. The inhibition came to 1.09% in [19] and 0.24% in [20].
